Data as given in PubChem BioAssay AID1376 (SRMLSC, 2008).
Several values for one entry are separate records, joined by “and”; a condition that tells them apart may be missing. Equal values may be shown once. Screen size: about 220,000 compounds; about 530 (0.24%) were called active. The full list was thinned out, with actives kept by preference. Potency and affinity values are given separately. Values without a mark were called inactive. No stated cut-off is given here; in the data, active means inhibition above about 13%; inconclusive means no clear call, values can overlap the other calls; inactive means below that.

Biological target: Bifunctional protein GlmU (Mycobacterium tuberculosis (strain ATCC 25618 / H37Rv)) (UniProt P9WMN3)
Experiment: inhibition of mycobacterial GlmU enzyme – biochemical, glucosamine-1-phosphate acetyltransferase (AID 1376);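 further: 0% = complete reaction with vehicle and 100% = reaction without substrate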
Conditions: M. tuberculosis GlmU acetyltransferase enzyme assay; hits give high values;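 tested at 30 µM in the primary screen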

Chain of Bifunctional protein GlmU (Mycobacterium tuberculosis (strain ATCC 25618 / H37Rv)) (P9WMN3 whole entry, looked up): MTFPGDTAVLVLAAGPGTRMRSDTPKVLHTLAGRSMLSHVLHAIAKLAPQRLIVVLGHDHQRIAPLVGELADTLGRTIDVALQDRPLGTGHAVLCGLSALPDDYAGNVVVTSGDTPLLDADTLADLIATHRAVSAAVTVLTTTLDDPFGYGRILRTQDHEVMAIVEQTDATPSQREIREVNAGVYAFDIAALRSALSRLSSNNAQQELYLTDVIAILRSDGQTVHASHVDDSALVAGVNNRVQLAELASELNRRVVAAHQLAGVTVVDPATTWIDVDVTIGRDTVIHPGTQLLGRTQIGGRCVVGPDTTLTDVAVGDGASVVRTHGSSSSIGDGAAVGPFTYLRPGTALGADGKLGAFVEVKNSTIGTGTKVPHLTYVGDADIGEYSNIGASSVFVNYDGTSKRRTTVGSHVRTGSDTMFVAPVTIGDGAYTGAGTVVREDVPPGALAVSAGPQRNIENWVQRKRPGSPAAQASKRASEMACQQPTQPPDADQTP

Structure (SMILES)	inhibition
O=C1N=c2ccccc2=C1c1sc(=S)n(NC(=O)c2ccccc2)c1O	13.4% (active)
COc1ccc(Nc2nnc(SCc3cc([N+](=O)[O-])cc4c3OCOC4)s2)cc1	-5.67%
COc1ccc(CN2CCn3ncc(C(=O)Nc4cc(C)cc(C)c4)c3C2=O)cc1	-5.28%
Cc1cc(/C=C2\C(=O)NC(=O)N(Cc3ccccc3Cl)C2=O)c(C)n1-c1ccc(C(=O)O)cc1	-0.15%
COc1ccc(N)c2c1C(=O)c1ccccc1C2=O	11.8%
COc1cc(OC)c(OC)cc1CN1CCC(O)CC1	0.1%
Cc1cccc2cc(C#N)c(NCc3ccccc3)nc12	1.49%
Cc1cc(C(=O)CS(=O)(=O)c2ccccc2)cc(C)c1OC(=O)N(C)C	0.59%
Oc1ccc(NCc2ccccc2OCc2ccccc2F)cc1	1.2%
N#C/C(=C/c1ccncc1)c1nc2ccccc2s1	-6.23%
O=C1Cn2c(nc3ccccc32)N1c1cccc(C(F)(F)F)c1	0.84%
Nc1c(C(=O)N2CCCCC2)sc(=S)n1-c1ccccc1	-0.25%
CCn1c2ccccc2c2nc3cc(C(=O)O)ccc3nc21	1.61%
N#Cc1c(Nc2ccccc2)s[nH]c1=O	14.2% (active)
Nc1ccc2nc3c(=O)n(C4CCCCC4)c(=O)[nH]c3nc2c1	-0.52%
Cc1ccc(/C=N/Nc2ccc(C(=O)O)cc2)o1	0.55%
CCN(CC)c1ccc(C(=O)O)cc1	-1.49%
Cc1ccc(S(=O)(=O)C(C#N)c2nc3ccccc3nc2OCCO)cc1 (stereo not drawn)	2.66%
Clc1ccc(-c2nnc(-c3ccco3)nc2N2CCCCC2)cc1	-2.38%
COc1ccc(-c2cc3nc(-c4ccccc4)cc(N4CCC5(CC4)OCCO5)n3n2)cc1	5.97%
Cc1ccc(-c2nnn(CC(=O)N(Cc3ccco3)C(C(=O)NC(C)(C)C)c3ccc(C)o3)n2)o1 (stereo not drawn)	13% (active)
Cc1ccc(C(OCCN(C)C)c2cccc(C(F)(F)F)c2)cc1 (stereo not drawn)	2%
O=C1[C@H]2[C@H](C=CC[C@H]2C(=O)N2CCN(c3ccccc3)CC2)CCN1Cc1ccc(Cl)c(Cl)c1	0.58%
CCCCNC(=O)c1ccc(S(=O)(=O)c2ccc(Cl)cc2)c(NC(C)=O)c1	14% (active)

Structure (SMILES)	inhibition
OCCN1CCN(c2ncnc3sc(-c4ccccc4)cc23)CC1	0.73%
CC(C)C(=O)N1N=C2CCCCC2C1(O)C(F)(F)F (stereo not drawn)	-2.41%
CCOc1ccc(N(CC(=O)NCC2CCCO2)C(=O)CCC(=O)Nc2nccs2)cc1 (stereo not drawn)	-0.08%
O=C(CSc1nc2ccccc2o1)N1CCN(S(=O)(=O)c2ccc3ccccc3c2)CC1	-1.93%
Cc1cccc(NC(=S)NNC(=O)c2csc3c2CCC(C)C3)c1 (stereo not drawn)	2.66%
CSc1cccc(NC(=O)CN(Cc2ccc(Cl)cc2)S(C)(=O)=O)c1	-1.38%
CCc1c(C)sc(NC(=O)c2ccco2)c1C(=O)N1CCOCC1	13.4% (active)
C/C(=N\NC(=O)c1cccc(Cl)c1)c1cccc(NC(=O)c2ccco2)c1	4.79%
COc1cccc(/C=N\n2c(C)nnc2C)c1OC	8.8%
CN(CC(=O)NCCc1ccc(Cl)cc1)S(=O)(=O)c1ccc2c(c1)c(=O)n(C)c(=O)n2C	-0.75%
C/C=C(\C)CN1CCN(c2cc(C)ccc2C)CC1	-5.99%
CCCCCNC(=O)c1ccc2c(=O)[nH]c3c(C(=O)NCC4CCCO4)sc(=S)n3c2c1 (stereo not drawn)	-1.14% and 8.81%
O=C(N/N=C/C=C/c1ccc(Br)cc1)C(O)c1ccccc1 (stereo not drawn)	-4.11%
CC(C)(C)NC(=S)Nc1ccc(Nc2ccccc2)cc1	13.4% (active)
O=C/C(=C\Nc1ccccn1)c1nc2cc(Cl)ccc2o1	-1.58%
c1ccc(CCn2nnnc2C(c2cccnc2)N2CCN(c3ccccc3)CC2)cc1 (stereo not drawn)	-3.96%
COc1ccc(/C=N\NC(=O)c2cccc([N+](=O)[O-])c2)cc1Cn1cc([N+](=O)[O-])cn1	-3.48%
Cc1ccc(S(=O)(=O)NC2OC(=O)C(Cl)=C2Cl)cc1 (stereo not drawn)	13.1% (active)
Cc1cccc(Cn2c(N3CCc4ccccc4C3)nc3c2c(=O)[nH]c(=O)n3C)c1	2.16%
CC(=O)c1cccc(NC(=O)C2CCCC2)c1	1.98%
O=[N+]([O-])c1ccc2c(c1)C(N1CCOCC1)/C(=C/COc1ccc(Cl)cc1Cl)O2 (stereo not drawn)	-0.92%
O=C(Cn1ccc([N+](=O)[O-])n1)N1CCCCCC1	-1.9%
CN1CCc2nc(SCc3ccccc3Br)c(C#N)cc2C1	-4.18%
CCCCNC(=O)c1ccc(NC(C)=O)c(Cl)c1	-5.13%

Structure (SMILES)	inhibition
CC(=O)[C@@H]1[C@@H](C)N(Cc2ccccc2)C(=O)N[C@H]1c1cccc(C(F)(F)F)c1	3.76%
O=C(O)C1Nc2c(O)cc(Cl)c([N+](=O)[O-])c2C2C=CCC12 (stereo not drawn)	65% (active)
O=C(/C=C/c1ccco1)NC(=S)Nc1cc(-c2nc3ccccc3s2)ccc1Cl	13% (active)
O=C(O)Cn1cc(/C=c2/sc3nc4ccccc4n3c2=O)c2ccccc21	-3.15%
Brc1ccc(CSc2ccc3nnc(-c4ccccn4)n3n2)cc1	-0.66%
O=C(Nc1ccccc1)c1ccc2nc(-c3ccco3)c(-c3ccco3)nc2c1	2.41%
OCCC1CN(CC(c2ccccc2)c2ccccc2)CCN1C1CCCC1 (stereo not drawn)	-0.28%
Cc1cccc(C(=O)NC(Oc2ccccc2)C(Cl)(Cl)Cl)c1 (stereo not drawn)	0.69%
Cc1ccccc1-n1c(SCC(=O)N2CCC(C(=O)O)CC2)nnc1-c1ccncc1	1.39%
CN(c1ccccc1)c1nc(N)c([N+](=O)[O-])c(NCc2ccccc2)n1	-0.66%
Oc1c(C(c2ccccc2Cl)N2CCCC2)ccc2cccnc12 (stereo not drawn)	-1.53%
CCN(CC)C(=O)c1[nH]cnc1C(=O)N[C@@H](C)C(=O)OC(C)(C)C	-5.07%
CC(C)(C)N1CC(C(=O)O)CC1=O (stereo not drawn)	6.47%
COCc1cc(C)nc(SCC(=O)Nc2cccc3cccnc23)c1C#N	15.1% (active)
COc1ccc(O)c(/C=N/Nc2nc3ccccc3[nH]2)c1	1.12%
CN(C)c1ncc(S(=O)(=O)c2ccccc2)c(-c2ccccc2Cl)n1	13.9% (active)
Cc1cc(NC(=O)c2cc(-c3ccc(C)s3)nc3ccccc23)no1	2.43%
CC/C(=N/NS(=O)(=O)c1ccc(Cl)cc1)c1ccc(O)cc1	2.54%
O=c1cc(O)c2c(=O)n(-c3ccccc3)c3c(c2o1)CCCCCC3	0.45%
O=C(CSc1nnc(-c2ccco2)c(-c2ccco2)n1)Nc1ccccc1	13.4% (active)
Cn1c(=NC(=O)CN2C(=O)C3CC=CCC3C2=O)sc2ccccc21 (stereo not drawn)	-0.18%
C=CCOc1c(CNc2cccc(C(=O)O)c2)cccc1OCC	17.6% (active)
O=C(N/N=C/C1=Cc2ccccc2OC1)c1ccncc1	-1.23%
CC(=O)n1cc(/C=N/NC(N)=S)c2ccccc21	-6.26%

Structure (SMILES)	inhibition
O=C(O)c1cccc(NC(CNS(=O)(=O)c2ccc(Cl)cc2)c2ccccc2)c1 (stereo not drawn)	3.6%
O=C1S/C(=C\C=C\c2ccco2)C(=O)N1c1ccccc1	6.89%
CCOc1ccccc1NC(=S)N(CCOC)C1CCN(C(C)=O)CC1	1.9%
Cc1cc(C(C)(C)C)oc1C(=O)N(CC(=O)NC1CCCC1)Cc1ccccc1	-0.33%
CCC(C)NS(=O)(=O)c1ccc(S(=O)(=O)N(CCc2ccc(OC)c(OC)c2)Cc2cccs2)cc1 (stereo not drawn)	-1.89%
CN1C(=O)S/C(=C/c2cccn2-c2cccc(C(=O)O)c2)C1=O	-3.46%
N#CC12CCCCC1CC1CCCCC1(C#N)N2CCO (stereo not drawn)	0.23%
CC1=C(C#N)C(=O)NC(=O)/C1=C/c1ccc(-c2ccc(S(N)(=O)=O)cc2)o1	14.3% (active)
COc1ccc(NC(=O)CN2C(=O)c3cccc4cccc2c34)c(OC)c1	0.85%
CSC1=NCCN1C(=O)c1c(-c2ccccc2Cl)noc1C	-1.36%
COc1cc(/C=c2\sc3n(c2=O)C(c2ccccc2)C(c2ccccc2)=NN=3)ccc1O (stereo not drawn)	-0.15%
COc1ccc(/C=N/NC(=O)CN(CCc2ccccc2)S(=O)(=O)c2ccc(NC(C)=O)cc2)cc1OC	1.25%
O=[N+]([O-])c1cccc(-c2csc(CS(=O)(=O)Cc3ccco3)n2)c1	1.82%
COc1ccccc1NC=C1C(=O)OC2(CCCCC2)OC1=O	13.1% (active)
O=C(O)[C@@H](O)[C@H](O)C(=O)O	2.76%
CCCNC(=O)c1nnsc1S(=O)(=O)c1ccc(Cl)cc1	10.7%
O=[N+]([O-])c1ccc(N2CCNCC2)cc1Sc1nc2ccccc2[nH]1	-3.78%
CCOc1ncccc1C(=O)Nc1nnc(C2CC2)s1	8.29%
CC(CCc1ccccc1)NC(=O)C1CCCN(c2nnc(-n3cccc3)s2)C1 (stereo not drawn)	7.96%
O=C(CC1C(=O)N(c2ccccc2)C(=O)N1Cc1ccco1)Nc1ccccc1 (stereo not drawn)	0.18%
CCN(CC)c1ccc(/C=N/N=C(c2ccccc2)c2ccccc2)c(O)c1	6.73%
